# From PubChem BioAssay (EPA / NIEHS)
# Results filed as inconclusive are left out. Activity calls are given as the source filed them. The calls were made as follows, unless noted: active = hit-call score of the fitted dose curve at least 0.9, where 1 is the maximum; inconclusive = response in the unintended direction; inactive = score below 0.9.
# How the values were obtained:
# [1] = CEETOX_H295R_ESTRADIOL_noMTC: CeeTox H295R High-throughput Steroidogenesis Assay for Estradiol, maximum tolerated concentration (MTC) filtered results only (AID 2283919; active = hit-call score of the fitted dose curve at least 0.9, where 1 is the maximum; inactive = score below 0.9); conditions: actives raise or lower the signal
# In short: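 Readout: dansyl-derivatized estradiol quantified by LC-MS/MS in medium from H295R cells dosed 48 h (0.1% DMSO) following 48 h forskolin (10 uM) prestimulation. Gain or loss of signal fitted against DMSO; no MTC filtering applied.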
# [2] = CEETOX_H295R_PROG_noMTC: CeeTox H295R High-throughput Steroidogenesis Assay for Progesterone (PROG), maximum tolerated concentration (MTC) filtered results only (AID 2283920; active = hit-call score of the fitted dose curve at least 0.9, where 1 is the maximum; inactive = score below 0.9); conditions: actives raise or lower the signal
# In short: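 Readout: medium progesterone by MTBE extraction, reverse-phase C18 HPLC, ESI-positive MS/MS. Human H295R cells, 10 uM forskolin pretreatment 48 h, chemical 48 h in 0.1% DMSO. Gain or loss fitted against DMSO baseline.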
# [3] = CEETOX_H295R_ESTRONE_noMTC: CeeTox H295R High-throughput Steroidogenesis Assay for Estrone, maximum tolerated concentration (MTC) filtered results only (AID 2283921; active = hit-call score of the fitted dose curve at least 0.9, where 1 is the maximum; inactive = score below 0.9); conditions: actives raise or lower the signal
# Protocol: CEETOX_H295R is a cell-based, multiplexed-readout assay that uses H295R, a human adrenal gland cell line, with measurements taken at 48 hours after chemical dosing in a 96-well plate.CEETOX_H295R_ESTRONE_noMTC is one of 12 assay component(s) measured or calculated from the CEETOX_H295R assay (11 hormones and 1 viability assay). It is designed to make measurements of hormone induction, a form of inducible reporter, as detected with absorbance signals by HPLC-MS-MS technology. The concentrations for these components have not been pre-filtered for the maximum tolerated concentration (MTC) based on the MTT assay (_noMTC).Data from the assay component CEETOX_H295R_ESTRONE_noMTC was analyzed into 1 assay endpoint. This assay endpoint, CEETOX_H295R_ESTRONE_noMTC, was analyzed with bidirectional fitting relative to DMSO as the negative control and baseline of activity. […]
# Cell culture and media preparation procedures were conducted in accordance with OECD Test No. 456 guidelines, with minor modifications. […] For steroid quantification, media samples were shipped to OpAns, LLC (Durham, NC) on dry ice, and samples were thawed to room temperature prior to liquid-liquid extraction. […] Steroid hormones were separated by HPLC, eluted using a reverse phase C18 gradient with electrospray positive ionization, followed by quantification by tandem mass spectrometry (MS/MS). […]
# [4] = CEETOX_H295R_TESTO_noMTC: CeeTox H295R High-throughput Steroidogenesis Assay for Testosterone (TESTO), maximum tolerated concentration (MTC) filtered results only (AID 2283924; active = hit-call score of the fitted dose curve at least 0.9, where 1 is the maximum; inactive = score below 0.9); conditions: actives raise or lower the signal
# In short: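 Medium testosterone, measured by HPLC-MS/MS after liquid-liquid extraction, was fitted in both directions relative to DMSO without MTC filtering. Adrenal H295R cells received 48 h chemical exposure (0.1% DMSO final) after 48 h forskolin (10 uM) prestimulation; viability by MTT.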
# PGR (gene 5241) [5] = target: PGR (gene 5241) (UniProt P06401); assay: TOX21_PR_BLA_Followup_Antagonist_ratio: Tox21 HEK293 Progesterone Receptor (PR) Antagonism Beta-lactamase Follow-Up Assay, Ratio (AID 2283934);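 also: PR-UAS-bla HEK293T cells stimulated with 1 nM R5020 agonist for 16 hr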
# PGR (gene 5241), sequence (P06401 whole entry, looked up): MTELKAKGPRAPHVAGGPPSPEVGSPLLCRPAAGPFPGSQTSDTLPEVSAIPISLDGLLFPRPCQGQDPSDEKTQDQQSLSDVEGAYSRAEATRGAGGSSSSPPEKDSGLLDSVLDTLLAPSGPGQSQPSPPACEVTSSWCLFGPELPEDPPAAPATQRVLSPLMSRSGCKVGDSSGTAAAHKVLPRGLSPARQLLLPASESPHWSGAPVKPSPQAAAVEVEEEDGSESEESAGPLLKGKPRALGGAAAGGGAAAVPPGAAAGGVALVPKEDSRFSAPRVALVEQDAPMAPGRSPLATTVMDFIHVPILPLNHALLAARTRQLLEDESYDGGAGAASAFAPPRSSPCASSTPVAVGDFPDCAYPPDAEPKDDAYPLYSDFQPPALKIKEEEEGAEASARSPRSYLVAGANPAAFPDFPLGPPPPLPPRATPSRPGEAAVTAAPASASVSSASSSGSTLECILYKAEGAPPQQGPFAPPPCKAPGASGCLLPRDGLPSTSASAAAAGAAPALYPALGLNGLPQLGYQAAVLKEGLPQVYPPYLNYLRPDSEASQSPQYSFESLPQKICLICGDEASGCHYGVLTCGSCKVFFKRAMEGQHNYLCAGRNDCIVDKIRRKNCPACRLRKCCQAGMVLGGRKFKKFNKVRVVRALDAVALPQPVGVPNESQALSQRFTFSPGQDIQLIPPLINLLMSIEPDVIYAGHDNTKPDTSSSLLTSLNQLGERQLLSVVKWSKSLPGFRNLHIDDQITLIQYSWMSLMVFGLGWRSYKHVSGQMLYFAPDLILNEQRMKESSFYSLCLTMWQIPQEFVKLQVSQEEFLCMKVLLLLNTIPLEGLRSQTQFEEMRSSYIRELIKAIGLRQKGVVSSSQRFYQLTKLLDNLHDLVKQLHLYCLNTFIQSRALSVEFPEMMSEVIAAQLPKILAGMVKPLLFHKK
# In short: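 Readout is the blue/green (ch2/ch1) substrate cleavage ratio after 2 hours at room temperature, following 16 hr co-treatment of PR-bla HEK293T cells with compound and 1nM promegestone. Multiplexed CellTiter-Glo viability flags cytotoxicity; DMSO baseline.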
# [6] = TOX21_PR_BLA_Followup_Agonist_viability: Viability Assessment in the Tox21 HEK293 Progesterone Receptor (PR) Agonism Beta-lactamase Follow-Up Assay (AID 2283935);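 also: signal loss means lower viability so actives are cytotoxic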
# In short: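 Run multiplexed with the beta-lactamase FRET read, this endpoint measures ATP by CellTiter-Glo luminescence (30 min, room temperature). PR-UAS-bla HEK293T cells received compound 6 hr after plating and were then incubated 16 hr at 37C in 2% stripped serum.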
# [7] = TOX21_PR_BLA_Followup_Antagonist_viability: Viability Assessment in the Tox21 HEK293 Progesterone Receptor (PR) Antagonism Beta-lactamase Follow-Up Assay (AID 2283936);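 also: cells exposed to compound with R5020 agonist for 16 h; hits lower the luminescence signal meaning cytotoxicity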
# In short: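 PR-UAS-bla HEK293T cells in medium with 2% charcoal-stripped FBS were treated with compounds plus R5020 for 16 hr at 37C. After the beta-lactamase read, CellTiter-Glo was added to the same wells and luminescence read after 30 min at room temperature.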
# PGR (gene 5241) [8] = target: PGR (gene 5241) (UniProt P06401); assay: TOX21_PR_LUC_Followup_Antagonist: Tox21 HEK293 Progesterone Receptor (PR) Antagonism Luciferase Follow-Up Assay (AID 2283938);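 also: curve fitted upward as signal gain over DMSO baseline despite antagonist label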
# In short: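 HEK293-PR-A-luc cells, 3,000/well, preincubated 5 h at 37C before compound addition in DMSO; 16 h compound exposure at 37C. ONE-Glo luciferase luminescence read after 30 min at room temperature, fitted relative to DMSO baseline.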
# [9] = TOX21_PR_LUC_Followup_Antagonist_viability: Viability Assessment in the Tox21 HEK293 Progesterone Receptor (PR) Antagonism Luciferase Follow-Up Assay (AID 2283940)
# In short: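 Viability counter-readout: cellular ATP measured by luciferase luminescence after 16 h compound exposure at 37C of HEK293-PR-A-luc cells, which had been cultured in charcoal-stripped serum and seeded 5 h beforehand.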
# [10] = TOX21_PR_LUC_Followup_Agonist_viability: Viability Assessment in the Tox21 HEK293 Progesterone Receptor (PR) Agonism Luciferase Follow-Up Assay (AID 2283941);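 also: loss of signal means cytotoxicity so actives lower viability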
# In short: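 Cytotoxicity counter-readout in the PR-A luciferase reporter line HEK293, with 16 h compound exposure at 37C after cells were cultured in charcoal-stripped serum. Cellular ATP quantified by CellTiter-Glo luminescence.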
compound,measurement,setting,value
C/C=C/C(=O)C1=C(C)CCCC1(C)C,outcome,[1],inactive
same,AC50,[2],10.6 µM (active)
same,outcome,[3],inactive
same,outcome,[4],inactive
C[C@]12CC[C@@H]3c4ccc(O)cc4CC[C@H]3[C@@H]1CC[C@@H]2OC(=O)CCC1CCCC1,AC50,PGR (gene 5241) [5],1.01 µM (active)
same,outcome,[6],inactive
same,outcome,[7],inactive
same,outcome,PGR (gene 5241) [8],inactive
C[C@]12CC[C@@H]3c4ccc(O)cc4CC[C@H]3[C@@H]1C[C@@H](O)[C@@H]2O,AC50,PGR (gene 5241) [5],17.1 µM (active)
same,outcome,[6],inactive
same,AC50,PGR (gene 5241) [8],26 µM (active)
same,outcome,[9],inactive
same,outcome,[10],inactive
